For 8 molecules, outcome and AC50 results are on record in PubChem BioAssay (EPA / NIEHS).

Inconclusive results are not listed. Activity calls are given as the source filed them. The calls were made as follows, unless noted: active = hit-call score of the fitted dose curve at least 0.9, where 1 is the maximum; inactive = score below 0.9.

Read-out in assay [1]: Monokine induced gamma interferon (MIG), CXCL9 (gene 4283)
In words: BSK_SAg_MIG: BioMAP Diversity Plus: SAg Assay for Monokine induced gamma interferon (MIG) Biomarker Activity (AID 2283092). Conditions: primary human HUVEC with PBMC; actives raise or lower the signal. In a few lines: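 ELISA readout of MIG/CXCL9; primary human umbilical vein endothelial cells co-cultured with peripheral blood mononuclear cells; 24 h post-dose; gain/loss fit vs DMSO baseline.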

Assay [2] in a line: BSK_SAg_PBMCCytotoxicity: PBMC Cytotoxicity Assessment in the BioMAP Diversity Plus: SAg Assay (AID 2283093).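 Also: fitted both ways against DMSO so a hit may be loss or gain of signal.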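 As to AC50: PBMC superantigen activated with SEB plus TSST-1 one hour after compound addition.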 Conditions: primary human HUVEC with PBMC. In a few lines:
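PBMC viability by Alamar Blue reduction, fluorescence read at 546/580 nm after 6 h dye exposure. Cells were dosed 1 h before SEB plus TSST-1 activation (20 ng/mL final each), then held 90 h; endothelial/PBMC human co-culture.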

Read-out in assay [3]: Interleukin-8 (IL8), CXCL8 (gene 3576)
In words: BSK_SAg_IL8: BioMAP Diversity Plus: SAg Assay for Interleukin-8 (IL8) Biomarker Activity (AID 2283094). To be noted: primary human HUVEC with PBMC; actives raise or lower the signal. Put shortly: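 Chemicals were dosed onto a human endothelial–PBMC co-culture, and IL-8 was quantified by ELISA after 24 h. Both increases and decreases were fitted relative to DMSO.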

Assay [4] can be described thus: BSK_SAg_Proliferation: Cell Proliferation Assessment in the BioMAP Diversity Plus: SAg Assay (AID 2283095).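 Also: relative cell number as total protein by SRB absorbance in sub-confluent culture.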 To be noted: primary human HUVEC with PBMC. Put shortly: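 Absorbance of sulforhodamine B at 560 nm reports total protein in a human vascular endothelial/PBMC co-culture after 96 h chemical exposure. Gain or loss of signal is fitted in both directions against DMSO.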

The target of assay [5] is human CYP1A1, CYP1A1 (gene 1543) (UniProt P04798). In words: NVS_ADME_hCYP1A1: NovaScreen (NVS) CYP450-related Enzyme Activity (ADME) Assay for human CYP1A1 (AID 2283100; active = hit-call score of the fitted dose curve at least 0.9, where 1 is the maximum). Put shortly: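 Inhibition of recombinant CYP1A1 turnover was assessed fluorometrically in a biochemical format 1 h after compound exposure. Testing began at 10 uM in duplicate and progressed to concentration series reaching 20 uM, with on-plate positive and negative controls.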

For assay [6], the target named is human CYP2B6, CYP2B6 (gene 1555) (UniProt P20813). In words: NVS_ADME_hCYP2B6: NovaScreen (NVS) CYP450-related Enzyme Activity (ADME) Assay for human CYP2B6 (AID 2283101; active = hit-call score of the fitted dose curve at least 0.9, where 1 is the maximum). In a few lines: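 Fluorescence-based enzyme activity of recombinant human CYP2B6, measured 1 h post-dose against acetonitrile vehicle baseline. Screened at a single concentration of 10 uM in duplicate before concentration-response follow-up.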

Assay [7] concerns the target human CYP1A2, CYP1A2 (gene 1544) (UniProt P05177). In words: NVS_ADME_hCYP1A2: NovaScreen (NVS) CYP450-related Enzyme Activity (ADME) Assay for human CYP1A2 (AID 2283102; active = hit-call score of the fitted dose curve at least 0.9, where 1 is the maximum;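 also: potency for inhibition since loss of fluorescence marks reduced CYP1A2 activity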). Put shortly: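 Inhibition scored as decrease in fluorescent product versus acetonitrile negative control. Enzyme: insect-cell recombinant human CYP1A2, substrate-specific, cell-free. Reading at 0.5 h; 10 uM duplicate initial screen with positive and negative controls on every plate.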

In assay [8] the target is Cytochrome P450 2C18 (Homo sapiens) (UniProt P33260). In words: NVS_ADME_hCYP2C18: NovaScreen (NVS) CYP450-related Enzyme Activity (ADME) Assay for human CYP2C18 (AID 2283103). Put shortly:
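Enzyme activity measured by fluorescence 0.5 h after compound addition, using recombinant CYP2C18 and a specific substrate. Actives from duplicate 10 uM screening were retested in concentration series (top 20 uM); acetonitrile served as negative baseline.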

The target in assay [9] is human CYP2C8, CYP2C8 (gene 1558) (UniProt P10632). In words: NVS_ADME_hCYP2C8: NovaScreen (NVS) CYP450-related Enzyme Activity (ADME) Assay for human CYP2C8 (AID 2283104). In a few lines: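 Fluorescence readout of substrate turnover by recombinant CYP2C8 after 0.5 h, baseline acetonitrile. Single-concentration duplicate screen at 10 uM preceded singleton concentration series (max 20 uM) for compounds passing the inhibition threshold.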

For assay [10], the target named is human CYP2J2, CYP2J2 (gene 1573) (UniProt P51589). The assay can be described thus: NVS_ADME_hCYP2J2: NovaScreen (NVS) CYP450-related Enzyme Activity (ADME) Assay for human CYP2J2 (AID 2283106; active = hit-call score of the fitted dose curve at least 0.9, where 1 is the maximum). In a few lines: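 Chemicals were first tested at 10 uM in duplicate, and hits meeting criteria such as 30% inhibition were run in singleton concentration series with a 20 uM top concentration. Enzyme activity of recombinant CYP2J2 was measured by fluorescence after 1 h, relative to acetonitrile.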

Assay [11] addresses human CYP2D6, CYP2D6 (gene 1565) (UniProt P10635). The assay can be described thus: NVS_ADME_hCYP2D6: NovaScreen (NVS) CYP450-related Enzyme Activity (ADME) Assay for human CYP2D6 (AID 2283107; active = hit-call score of the fitted dose curve at least 0.9, where 1 is the maximum). Put shortly: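 Biochemical fluorescence assay, insect-cell-derived enzyme. Read at 1 h; inhibition taken from loss of signal against acetonitrile. Screened at 10 uM in duplicate, with concentration series for actives.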

For assay [12], the target named is human CYP2C9, CYP2C9 (gene 1559) (UniProt P11712). In words: NVS_ADME_hCYP2C9: NovaScreen (NVS) CYP450-related Enzyme Activity (ADME) Assay for human CYP2C9 (AID 2283108; active = hit-call score of the fitted dose curve at least 0.9, where 1 is the maximum). In a few lines:
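Recombinant human CYP2C9 expressed in SF9 cells, fluorogenic substrate, fluorescence read 0.75 h after dosing. Chemicals first run in duplicate at 10 uM, with actives followed in concentration series; loss of signal versus acetonitrile baseline.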

Assay [13] deals with Cytochrome P450 2C19 (Homo sapiens) (UniProt P33261). In words: NVS_ADME_hCYP2C19: NovaScreen (NVS) CYP450-related Enzyme Activity (ADME) Assay for human CYP2C19 (AID 2283113; active = hit-call score of the fitted dose curve at least 0.9, where 1 is the maximum;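 as to AC50: potency for inhibition seen as loss of fluorescent signal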). Put shortly: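 Biochemical CYP2C19 inhibition screen: insect-cell recombinant protein plus fluorescent substrate, 1 h, fluorescence intensity. Acetonitrile defined baseline activity. Single 10 uM concentration in duplicate, with concentration-response follow-up for actives.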

The target of assay [14] is rat CYP2A1, Cyp2a1 (gene 24894) (UniProt P11711). In words: NVS_ADME_rCYP2A1: NovaScreen (NVS) CYP450-related Enzyme Activity (ADME) Assay for rat CYP2A1 (AID 2283114). In a few lines: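 Cell-free fluorescence enzyme-activity read on recombinant rat CYP2A1, taken 0.75 h post-dosing. Compounds were screened in duplicate at 10 uM, then hits tested in concentration series (max 20 uM); inhibition scored relative to acetonitrile baseline.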

A short description of assay [15]: BSK_SAg_SRB: Viability Assessment in the BioMAP Diversity Plus: SAg Assay (AID 2283096).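 Also: cells read one day after compound addition; hits may be either gain or loss of signal compared with DMSO.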 Conditions: primary human HUVEC with PBMC. In a few lines: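 Compounds were added to a human vascular co-culture of umbilical vein endothelium and PBMC. After 24 h, parallel cultures were fixed with 10% TCA, stained with 0.1% sulforhodamine B and read at 560 nm. Gain or loss of signal was fitted relative to DMSO.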

In assay [16] the target is human CYP19A1, CYP19A1 (gene 1588) (UniProt P11511). In words: NVS_ADME_hCYP19A1: NovaScreen (NVS) CYP450-related Enzyme Activity (ADME) Assay for human CYP19A1 (AID 2283098; active = hit-call score of the fitted dose curve at least 0.9, where 1 is the maximum;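 as to AC50: potency for inhibitors seen as loss of fluorescent enzyme signal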). Put shortly:
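Fluorescence intensity read-out; activity taken as signal loss relative to acetonitrile vehicle. Extracted enzyme, specific substrate, no cells, 0.5 h exposure. Duplicate single-point screen at 10 uM, then concentration–response follow-up for actives.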

Assay [17] concerns the target Cytochrome P450 3A4 (Homo sapiens) (UniProt P08684). In words: NVS_ADME_hCYP3A4: NovaScreen (NVS) CYP450-related Enzyme Activity (ADME) Assay for human CYP3A4 (AID 2283110; active = hit-call score of the fitted dose curve at least 0.9, where 1 is the maximum). In a few lines:
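Recombinant CYP3A4 from insect cells, fluorescence enzyme read-out, 0.33 h after chemical addition. Acetonitrile = negative control/baseline. Primary HTS: 10 uM in duplicate; actives re-tested in concentration series.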

Chain of Cytochrome P450 2C18 (Homo sapiens) (P33260 whole entry, looked up): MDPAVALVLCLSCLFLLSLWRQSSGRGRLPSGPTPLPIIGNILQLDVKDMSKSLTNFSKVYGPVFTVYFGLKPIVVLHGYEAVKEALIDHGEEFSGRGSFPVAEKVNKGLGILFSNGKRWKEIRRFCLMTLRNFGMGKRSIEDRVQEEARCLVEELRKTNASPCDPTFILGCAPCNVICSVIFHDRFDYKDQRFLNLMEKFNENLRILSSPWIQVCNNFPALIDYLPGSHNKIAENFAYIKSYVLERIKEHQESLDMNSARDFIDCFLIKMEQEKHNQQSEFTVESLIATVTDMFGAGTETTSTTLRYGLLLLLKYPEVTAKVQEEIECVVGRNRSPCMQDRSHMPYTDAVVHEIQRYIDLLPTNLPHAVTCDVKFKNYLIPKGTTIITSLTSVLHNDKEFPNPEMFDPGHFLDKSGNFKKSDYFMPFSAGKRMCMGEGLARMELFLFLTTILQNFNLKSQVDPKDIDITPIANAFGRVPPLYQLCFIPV
Chain of human CYP2D6, CYP2D6 (gene 1565) (P10635 whole entry, looked up): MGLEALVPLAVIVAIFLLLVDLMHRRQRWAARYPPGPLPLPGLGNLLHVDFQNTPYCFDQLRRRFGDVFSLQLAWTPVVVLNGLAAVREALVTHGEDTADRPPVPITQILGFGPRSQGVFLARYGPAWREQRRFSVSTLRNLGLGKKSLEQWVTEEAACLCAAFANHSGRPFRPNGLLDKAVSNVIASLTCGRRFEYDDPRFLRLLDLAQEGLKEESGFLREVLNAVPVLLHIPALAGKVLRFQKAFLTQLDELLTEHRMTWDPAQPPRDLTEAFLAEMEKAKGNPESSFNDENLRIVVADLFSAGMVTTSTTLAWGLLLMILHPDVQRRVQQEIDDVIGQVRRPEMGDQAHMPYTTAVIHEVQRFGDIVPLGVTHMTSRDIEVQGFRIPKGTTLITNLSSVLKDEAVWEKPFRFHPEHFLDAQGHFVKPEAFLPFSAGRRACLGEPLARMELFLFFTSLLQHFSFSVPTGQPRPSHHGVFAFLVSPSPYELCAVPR
Chain of rat CYP2A1, Cyp2a1 (gene 24894) (P11711 whole entry, looked up): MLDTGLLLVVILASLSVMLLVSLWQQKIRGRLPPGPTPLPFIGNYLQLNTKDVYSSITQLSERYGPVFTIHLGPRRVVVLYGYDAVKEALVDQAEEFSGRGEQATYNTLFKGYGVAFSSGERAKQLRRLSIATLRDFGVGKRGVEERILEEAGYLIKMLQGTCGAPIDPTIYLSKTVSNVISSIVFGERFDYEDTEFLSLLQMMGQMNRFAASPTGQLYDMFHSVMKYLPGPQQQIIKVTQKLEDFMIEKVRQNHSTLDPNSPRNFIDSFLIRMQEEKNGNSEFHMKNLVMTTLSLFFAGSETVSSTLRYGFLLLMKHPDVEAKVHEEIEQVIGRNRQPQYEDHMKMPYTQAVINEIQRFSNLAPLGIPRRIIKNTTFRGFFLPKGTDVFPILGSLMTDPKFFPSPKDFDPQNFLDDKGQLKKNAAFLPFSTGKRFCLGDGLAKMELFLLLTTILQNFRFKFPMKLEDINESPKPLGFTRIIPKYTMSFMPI
Chain of human CYP2C9, CYP2C9 (gene 1559) (P11712 whole entry, looked up): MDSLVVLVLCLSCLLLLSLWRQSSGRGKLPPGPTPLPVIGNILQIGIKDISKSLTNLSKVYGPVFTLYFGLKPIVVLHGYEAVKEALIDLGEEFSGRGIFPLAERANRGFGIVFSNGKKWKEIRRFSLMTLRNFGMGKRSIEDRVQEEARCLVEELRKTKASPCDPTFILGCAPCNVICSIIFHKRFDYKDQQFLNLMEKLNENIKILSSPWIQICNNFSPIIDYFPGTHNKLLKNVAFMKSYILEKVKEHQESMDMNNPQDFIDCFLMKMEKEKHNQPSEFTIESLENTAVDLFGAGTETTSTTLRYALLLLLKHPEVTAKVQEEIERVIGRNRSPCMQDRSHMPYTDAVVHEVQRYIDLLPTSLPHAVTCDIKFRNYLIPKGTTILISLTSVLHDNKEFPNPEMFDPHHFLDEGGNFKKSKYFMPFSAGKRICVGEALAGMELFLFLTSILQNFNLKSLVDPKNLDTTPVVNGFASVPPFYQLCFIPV
Chain of human CYP1A2, CYP1A2 (gene 1544) (P05177 whole entry, looked up): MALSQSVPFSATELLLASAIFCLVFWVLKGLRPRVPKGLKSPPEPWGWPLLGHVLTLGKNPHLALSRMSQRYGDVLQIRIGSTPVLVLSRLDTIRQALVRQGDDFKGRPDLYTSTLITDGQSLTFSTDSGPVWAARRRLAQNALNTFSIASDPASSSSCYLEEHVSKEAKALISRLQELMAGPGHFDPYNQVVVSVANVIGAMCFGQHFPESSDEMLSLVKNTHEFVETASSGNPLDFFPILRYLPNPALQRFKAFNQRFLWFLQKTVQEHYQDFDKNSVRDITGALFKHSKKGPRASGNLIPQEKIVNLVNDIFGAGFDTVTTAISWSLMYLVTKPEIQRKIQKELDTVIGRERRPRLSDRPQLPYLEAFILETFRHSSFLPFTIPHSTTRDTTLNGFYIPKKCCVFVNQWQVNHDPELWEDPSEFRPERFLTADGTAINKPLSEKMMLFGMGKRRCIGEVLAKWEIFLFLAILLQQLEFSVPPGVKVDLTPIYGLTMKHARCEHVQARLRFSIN
Chain of human CYP1A1, CYP1A1 (gene 1543) (P04798 whole entry, looked up): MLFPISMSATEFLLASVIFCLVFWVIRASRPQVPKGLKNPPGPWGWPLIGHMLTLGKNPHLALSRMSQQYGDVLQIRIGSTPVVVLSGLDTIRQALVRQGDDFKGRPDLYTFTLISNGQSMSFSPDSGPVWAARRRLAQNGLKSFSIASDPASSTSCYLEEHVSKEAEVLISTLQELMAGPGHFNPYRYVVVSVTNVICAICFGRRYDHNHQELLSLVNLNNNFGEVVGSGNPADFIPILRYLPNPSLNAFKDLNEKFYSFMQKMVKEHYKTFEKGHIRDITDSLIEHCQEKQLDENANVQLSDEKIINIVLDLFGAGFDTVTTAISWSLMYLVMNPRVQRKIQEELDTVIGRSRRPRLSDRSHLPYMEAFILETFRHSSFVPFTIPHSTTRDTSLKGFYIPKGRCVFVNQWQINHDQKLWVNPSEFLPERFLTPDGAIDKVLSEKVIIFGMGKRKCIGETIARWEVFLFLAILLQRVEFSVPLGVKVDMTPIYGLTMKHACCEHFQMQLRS
Chain of human CYP19A1, CYP19A1 (gene 1588) (P11511 whole entry, looked up): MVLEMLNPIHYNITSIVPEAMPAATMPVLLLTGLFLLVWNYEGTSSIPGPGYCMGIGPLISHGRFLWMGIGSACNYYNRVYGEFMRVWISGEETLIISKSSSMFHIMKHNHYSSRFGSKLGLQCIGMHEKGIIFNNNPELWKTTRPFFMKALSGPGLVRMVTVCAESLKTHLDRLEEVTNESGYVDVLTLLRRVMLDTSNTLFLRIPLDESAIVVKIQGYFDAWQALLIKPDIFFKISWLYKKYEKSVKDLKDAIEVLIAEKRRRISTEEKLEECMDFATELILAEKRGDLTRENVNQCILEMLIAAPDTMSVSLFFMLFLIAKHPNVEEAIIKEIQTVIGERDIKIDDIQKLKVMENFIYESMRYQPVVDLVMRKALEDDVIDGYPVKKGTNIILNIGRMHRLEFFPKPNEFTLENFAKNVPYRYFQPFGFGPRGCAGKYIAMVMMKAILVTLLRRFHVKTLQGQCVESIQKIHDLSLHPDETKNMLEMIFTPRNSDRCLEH
Chain of human CYP2J2, CYP2J2 (gene 1573) (P51589 whole entry, looked up): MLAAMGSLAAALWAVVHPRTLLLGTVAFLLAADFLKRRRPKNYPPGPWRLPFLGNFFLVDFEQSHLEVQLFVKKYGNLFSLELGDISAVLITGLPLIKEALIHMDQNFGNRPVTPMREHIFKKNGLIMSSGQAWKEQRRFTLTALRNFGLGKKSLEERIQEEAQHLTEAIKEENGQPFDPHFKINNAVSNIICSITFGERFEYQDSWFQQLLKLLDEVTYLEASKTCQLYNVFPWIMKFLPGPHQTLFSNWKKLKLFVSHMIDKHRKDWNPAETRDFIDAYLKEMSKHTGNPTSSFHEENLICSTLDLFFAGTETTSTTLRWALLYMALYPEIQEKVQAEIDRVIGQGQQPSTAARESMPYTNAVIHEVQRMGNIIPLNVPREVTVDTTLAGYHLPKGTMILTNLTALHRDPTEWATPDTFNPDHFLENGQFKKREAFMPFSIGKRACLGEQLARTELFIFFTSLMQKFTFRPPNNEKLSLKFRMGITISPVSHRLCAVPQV
Chain of human CYP2B6, CYP2B6 (gene 1555) (P20813 whole entry, looked up): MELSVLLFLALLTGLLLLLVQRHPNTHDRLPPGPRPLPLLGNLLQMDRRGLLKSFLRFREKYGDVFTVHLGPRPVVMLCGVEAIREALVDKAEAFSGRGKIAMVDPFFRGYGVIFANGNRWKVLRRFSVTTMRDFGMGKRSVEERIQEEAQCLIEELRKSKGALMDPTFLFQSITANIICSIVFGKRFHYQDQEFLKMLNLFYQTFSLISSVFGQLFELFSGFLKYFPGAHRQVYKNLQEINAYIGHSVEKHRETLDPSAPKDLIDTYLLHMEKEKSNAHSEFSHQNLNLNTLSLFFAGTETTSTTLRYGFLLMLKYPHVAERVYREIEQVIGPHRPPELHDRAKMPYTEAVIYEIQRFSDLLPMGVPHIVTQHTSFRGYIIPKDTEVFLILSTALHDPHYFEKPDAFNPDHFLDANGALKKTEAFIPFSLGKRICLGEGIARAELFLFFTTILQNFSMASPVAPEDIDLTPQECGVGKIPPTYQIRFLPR
Chain of Cytochrome P450 3A4 (Homo sapiens) (P08684 whole entry, looked up): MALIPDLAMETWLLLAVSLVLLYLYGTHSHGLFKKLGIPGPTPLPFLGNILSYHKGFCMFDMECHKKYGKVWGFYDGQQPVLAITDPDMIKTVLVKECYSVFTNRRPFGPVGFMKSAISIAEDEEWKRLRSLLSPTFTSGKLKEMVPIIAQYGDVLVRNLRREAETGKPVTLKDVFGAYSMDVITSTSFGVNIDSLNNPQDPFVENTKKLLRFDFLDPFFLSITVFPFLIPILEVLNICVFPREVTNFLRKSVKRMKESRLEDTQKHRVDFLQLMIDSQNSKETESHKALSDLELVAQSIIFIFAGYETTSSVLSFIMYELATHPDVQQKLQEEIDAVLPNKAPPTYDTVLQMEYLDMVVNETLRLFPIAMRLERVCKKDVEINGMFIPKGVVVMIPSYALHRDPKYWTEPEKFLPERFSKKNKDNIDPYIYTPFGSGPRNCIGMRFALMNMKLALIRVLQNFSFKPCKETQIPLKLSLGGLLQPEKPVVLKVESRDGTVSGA

The AC50 is the concentration at which the activity in the assay is half-maximal. Consider `COP(=S)(OC)SCn1nnc2ccccc2c1=O`, for which the result in assay [1], in assay [2] and in assay [3] was inactive. The AC50 in [4] was 30.2 µM (active); in assay [5] it was 0.363 µM (active); in [6], 0.302 µM (active); in [7], 2.79 µM (active); in assay [8], 1.93 µM (active); in [9], 6.73 µM (active). In addition, the AC50 was 1.87 µM (active) in assay [10]; 4.19 µM (active) in assay [11]; 5.2 µM (active) in [12]; 0.257 µM (active) in [13]; 3.24 µM (active) in assay [14].
In the case of `CC1(C)CCC(=Cc2ccc(Cl)cc2)C1(O)Cn1cncn1` (stereo unspecified), the result in assay [1], in assay [2], in assay [3] and in assay [4] was inactive. The AC50 in [5] was 0.908 µM (active); in assay [8], 2.03 µM (active); in [12], 0.289 µM (active); in assay [13], 0.252 µM (active); in assay [14] it was 1.11 µM (active).
On to `Cn1c(-c2ccccc2)cc(-c2ccccc2)[n+]1C`, for which the result in assay [1] was inactive. For the same molecule, the AC50 in assay [2] is 3.97 µM (active); in assay [3] it was 4.04 µM (active); in assay [4], 3.16 µM (active); in assay [11] it was 5.06 µM (active).
Turning to `CC(C)N1C(=O)N(c2ccccc2)CSC1=NC(C)(C)C`, the AC50 was 38.8 µM (active) in assay [1]; 32.2 µM (active) in assay [2]; 26.3 µM (active) in [3]; 27.4 µM (active) in [4]; 27.8 µM (active) in assay [15]; 8.79 µM (active) in assay [8].
Take `N#CN=C1SCCN1Cc1ccc(Cl)nc1`: the outcome in assay [1], in assay [2], in assay [3], in assay [4], in assay [15] and in [11] was inactive. Also, in [16], the AC50 is 0.933 µM (active).
Consider `CSC(=O)c1c(C(F)F)nc(C(F)(F)F)c(C(=O)SC)c1CC(C)C`, for which, in assay [1], the result was inactive. The AC50 was 27.6 µM (active) in assay [2]; 12.7 µM (active) in [3]; 28.6 µM (active) in assay [4]; 14.6 µM (active) in assay [15]; 3.3 µM (active) in [7]; 6.58 µM (active) in assay [11]. In assay [13], the AC50 was 7.01 µM (active).
Take `OC(c1ccc(Cl)cc1)(c1ccc(Cl)cc1)C(Cl)(Cl)Cl`: the AC50 in assay [1] is 34.4 µM (active); in assay [2], 20 µM (active); in assay [3] it was 27.9 µM (active); in [4], 15 µM (active); in assay [13], 0.806 µM (active). Also, the molecule was called inactive in assay [16] and in [17].
As to `COP(=O)(OC)O/C(C)=C/C(=O)N(C)C`, the result in assay [1], in [2], in assay [3], in assay [4] and in [13] was inactive.
